Assay results published in the supplement of paper PMC3334620.
Whole data set: some 33,000 sequences, median “E-score (-0.5 to 0.5)” near -0.053, cut for the highest 2% near 0.37. The full list was thinned out, with the highest values kept by preference.

target: Hap1 (UniProt P0CE41); test: PBM E-score (8-mer binding enrichment) (E-score (-0.5 to 0.5)); higher = stronger / more preferred TF binding; conditions: protein concentration: 200 nM; construct: GST-DNA-binding domain
Description: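 Universal 'all 10-mer' protein binding microarrays (Agilent AMADID 015681) probed with GST-tagged S. cerevisiae TFs (full-length or DBD) made by in vitro transcription/translation (PURExpress), about 100-200 nM. Bound TF was detected with fluorescent anti-GST. Each ungapped 8-mer (which stands for itself and its reverse complement) is scored by the PBM enrichment score (E-score), a modified Wilcoxon-Mann-Whitney statistic from -0.5 to +0.5, computed with the Universal PBM Analysis Suite. Scale: above 0.35 generally sequence-specific binding.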

Chain of UniProt P0CE41 (P0CE41 whole entry, the tested form may be a part): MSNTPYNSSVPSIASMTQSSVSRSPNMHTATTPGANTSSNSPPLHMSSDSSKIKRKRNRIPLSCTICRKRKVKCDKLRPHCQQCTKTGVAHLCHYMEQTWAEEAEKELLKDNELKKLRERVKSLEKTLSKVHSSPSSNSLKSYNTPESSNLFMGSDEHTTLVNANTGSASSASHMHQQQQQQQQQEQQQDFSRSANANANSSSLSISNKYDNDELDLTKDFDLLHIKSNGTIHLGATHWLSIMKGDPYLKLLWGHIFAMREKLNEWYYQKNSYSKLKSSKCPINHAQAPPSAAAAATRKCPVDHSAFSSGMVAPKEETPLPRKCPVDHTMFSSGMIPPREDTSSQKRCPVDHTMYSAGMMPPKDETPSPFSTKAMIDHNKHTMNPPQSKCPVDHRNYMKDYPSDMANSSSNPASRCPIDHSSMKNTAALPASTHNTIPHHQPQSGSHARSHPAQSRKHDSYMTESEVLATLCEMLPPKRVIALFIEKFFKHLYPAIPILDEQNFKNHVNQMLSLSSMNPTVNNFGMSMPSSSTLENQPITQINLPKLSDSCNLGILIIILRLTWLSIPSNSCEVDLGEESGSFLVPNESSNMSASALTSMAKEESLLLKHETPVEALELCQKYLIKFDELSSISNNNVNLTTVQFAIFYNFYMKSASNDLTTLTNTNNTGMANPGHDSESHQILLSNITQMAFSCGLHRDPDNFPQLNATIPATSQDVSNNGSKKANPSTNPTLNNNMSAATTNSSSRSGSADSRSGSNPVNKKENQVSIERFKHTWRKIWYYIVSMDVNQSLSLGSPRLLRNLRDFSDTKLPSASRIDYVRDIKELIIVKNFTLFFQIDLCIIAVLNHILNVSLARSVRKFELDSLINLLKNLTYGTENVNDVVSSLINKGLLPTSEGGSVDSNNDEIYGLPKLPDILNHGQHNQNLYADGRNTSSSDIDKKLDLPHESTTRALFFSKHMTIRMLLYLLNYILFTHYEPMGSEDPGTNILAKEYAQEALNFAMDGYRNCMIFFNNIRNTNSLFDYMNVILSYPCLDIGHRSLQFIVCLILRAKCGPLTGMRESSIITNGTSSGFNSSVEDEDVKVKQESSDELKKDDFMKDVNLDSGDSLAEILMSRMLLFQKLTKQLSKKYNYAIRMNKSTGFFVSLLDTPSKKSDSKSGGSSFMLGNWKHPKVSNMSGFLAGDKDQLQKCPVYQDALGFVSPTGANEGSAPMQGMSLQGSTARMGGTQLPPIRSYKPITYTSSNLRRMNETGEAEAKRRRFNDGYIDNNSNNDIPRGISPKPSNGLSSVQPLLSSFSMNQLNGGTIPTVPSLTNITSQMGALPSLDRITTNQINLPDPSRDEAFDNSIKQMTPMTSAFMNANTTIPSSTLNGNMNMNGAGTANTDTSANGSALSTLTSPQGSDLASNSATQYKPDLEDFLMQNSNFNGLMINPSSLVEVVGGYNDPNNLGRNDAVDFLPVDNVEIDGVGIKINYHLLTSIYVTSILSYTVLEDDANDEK

Sequence	PBM E-score
CCACCTTA	-0.00422
GAGCGCGA	0.0945
GACGGAAC	0.174
ACGACCGA	0.275
CCTAAAAA	0.00566
CTGAGTCC	-0.0126
ACGTACTG	-0.144
AATGCCTC	-0.116
ATAACGGC	0.355
ACAACTTC	0.00956
GGTCCGAC	0.392
CCCCGAGA	0.319
CCGGGTTA	0.37
AGTGAGTC	-0.18
AAGACCGA	0.413
CGACCGAA	0.378
TAACTTAA	0.0501
ATCCCGGC	0.339
ACTCCGCA	0.156
CCGTCTCC	0.126
CCTGAGCA	-0.151
CTTTCGTA	-0.158
ACAAGAGC	-0.109
CTGGTGAC	-0.288
AGTTGATG	-0.292

Sequence	PBM E-score
CGCGAATA	0.182
CCGCCCCG	0.347
AGTTGAGC	-0.188
ATTCCGCC	0.295
ATCACCGA	0.417
CCGATACC	0.377
GTTCCCTA	-0.0618
ATCGGTCA	0.318
AGGTTGGC	0.00268
ATCTCGGG	0.356
AACGTCCG	0.371
CCGACCGC	0.181
CGGGATTC	0.292
GAAAGACA	-0.0415
TTCCGCAA	0.263
CGGCTGTC	0.175
AACGGATT	0.338
TTCCGAAA	0.363
AACGGGTG	0.29
GATGAGCA	-0.0729
ACCTAGGC	-0.18
ACACCGGT	0.359
GAGCGGAA	0.248
GAGGGGTA	0.0493
CATCCGTA	0.2

Sequence	PBM E-score
AATGCCGG	0.384
GGCACGCC	-0.0738
AACGGACG	0.305
CTAACTCC	0.403
TCTCCACA	-0.243
CCGGGAGA	0.29
CAACTGGG	-0.122
ACTCCGGA	0.461
CGGGAGAC	0.216
GGAAGACC	0.0832
AACAGATC	-0.0165
CAACTCCA	-0.0501
GCGTCCGA	0.305
GGCAAGCC	-0.0221
CGTGAAAC	-0.0905
TGCGAAAA	-0.00129
TCGGATAA	0.374
CTAAATCC	0.386
ATTCCGAA	0.375
GTAGCCAC	-0.194
AGTCCGCC	0.292
AACCTATC	-0.00501
CAGATAGG	-0.142
AACCGGCC	0.344
CTATCGGC	0.385

Sequence	PBM E-score
GTCGGAGA	0.355
ATCGTCCG	0.379
CCCGATAA	0.417
CAAGTGTC	-0.197
AGCCGAAA	0.329
ACGATAGA	-0.099
CGGGGGAA	0.354
AGCACGAC	-0.133
CTTTCCGC	0.194
ATTTCCCA	-0.131
AGATCCGC	0.263
GGCCGCGA	0.0621
GCCGATCA	0.263
ACGGAACG	0.195
GCCTTTTA	-0.0799
ATCTAGCG	0.00616
TCCGGACA	0.444
ATCCGGCC	0.412
AACTTTTG	-0.0532
ACGGTGGA	-0.062
CGGATTAG	0.305
ACGGAGAC	0.285
AGGACATA	-0.187
ATCACCTG	-0.158
ATCATTCG	0.0233

Sequence	PBM E-score
AACCGAGT	0.157
ATTTCGGA	0.415
AGACCGAT	0.35
AGGGCATA	-0.102
GCCGGACA	0.423
AGATCCGG	0.384
CCGAGAGC	0.396
GCCGTCCA	0.0557
GGGAATAC	0.181
GGATCGAC	0.17
CGGGTGGC	0.152
GCGGCGGA	0.382
CGATATAA	0.308
CCGAGCCG	0.397
ACATCCGG	0.427
ACGCAACT	0.064
CGTCGGAG	0.313
ATTCGGGC	0.308
GGCCGATA	0.457
ATCGCCCA	-0.0821
AGCGCCGA	0.372
ACCTCTCG	-0.0768
CTCACGGA	0.221
GCCTGCTA	-0.152
ACCCGGAT	0.322

Sequence	PBM E-score
GAGGGGAA	0.148
CTCCGAAC	0.415
GGAGAGAC	0.101
CCTCCGCG	0.198
AACGCGAA	0.121
ATTCCCTC	-0.083
ATTCGGAA	0.311
ACTGCGTG	-0.275
GCGCCCGA	0.353
CTCCGTTA	0.367
ATCGGCAG	0.315
AGCTGTGC	-0.224
CGCGTTGC	0.159
TAGCCTAA	-0.158
GCGGTCGA	0.163
GAAACCTC	-0.00121
ATAACGGG	0.228
AAGGCCGA	0.435
CTGTCCGA	0.317
GACCGATC	0.341
CGGTAATA	0.408
CTAACTGC	-0.0433
GCGGTGGA	0.0678
GTCCGGTA	0.419
CAGGTATC	0.0262

Sequence	PBM E-score
GCCGGAAC	0.371
CGAGGCAC	0.0885
AGTCGGAC	0.318
CTCCCCGA	0.247
TCGCCCGA	0.362
ACGGAAAC	0.287
AGGACCGA	0.311
ACCGACAG	0.289
CCCCGACG	0.379
CGTGAGAC	0.00208
CCGGACTC	0.361
AACGCGCG	0.13
CATCGGCG	0.264
CACCGGCA	0.201
ACTTCTGG	-0.297
CAGGACAG	-0.195
GCGATTCC	0.211
AGAGTTAC	-0.312
GTAACGGA	0.401
CTGCCGGA	0.286
AAACGGAG	0.258
TCCGAGCA	0.402
GGGGTTAA	0.386
GTCATGAC	-0.111
ACCCTCAG	-0.197

Sequence	PBM E-score
AATCTCCG	0.476
AAATTCCG	0.376
CTCCAGCA	-0.241
GGCGGAGA	0.36
GCCAGACC	0.0912
AATACTTG	-0.112
GTGCTTTA	-0.0684
ACGGTAAG	0.067
ATTCCGAC	0.307
GAACCGTA	0.0759
GGGAGATA	0.268
AGTTATCG	0.382
ACTTCCGA	0.31
CAGGCTAG	-0.279
AGCGGAGC	0.223
CCGGATTA	0.383
ACGGAGAA	0.27
AGAACATG	-0.0473
AGGAGATC	-0.098
ATCTGCCG	0.318
ATTTTCCG	0.413
CTTCAAGA	-0.235
AAAAGCCC	0.138
GCACAGAC	0.0195
GGACTTAA	0.443

Sequence	PBM E-score
ATTATCCA	-0.0526
CTTCGACA	-0.309
ACTCCGAG	0.401
GACGATAC	0.0839
TACCGGCA	0.353
CGGCCTTC	0.301
ATTATCGC	0.132
CCGCTGCA	-0.0239
CATCACAG	-0.258
ATTTCCGA	0.432
ATCCCGGA	0.36
CTCGGTCC	0.35
AGCTCGGA	0.325
CGCAGGAG	-0.0823
CCGGTGTC	0.301
GGCTGCTA	-0.0615
AGACCGAC	0.346
TCTGTCCA	0.00731
TAGAGCAA	-0.296
CGCCCTCA	-0.149
CCCGGACG	0.388
GGGGAGGA	0.093
CACCGCAC	0.0364
CGTCTGAC	-0.045
GTACGGAC	0.26

Sequence	PBM E-score
ATTTTGAC	-0.0308
CATTACCG	0.198
ATACGTGC	0.0178
GGGAAATA	0.13
TCCGGAAA	0.445
CCGGCAAC	0.373
CTCTACAG	-0.311
CTCCGAAG	0.401
CGGCGGTA	0.428
CACGCCAA	-0.148
CATTTCCG	0.352
AGGGAATG	-0.197
ACGCCCGG	0.377
GCCCGGAC	0.401
AGTCCGGA	0.452
GTCGCGAC	0.244
AACAAGGG	-0.0715
ACCTCCGT	0.286
CCTCCGGC	0.399
ATCTCTAC	-0.223
ACATCTCT	-0.0976
ATGAAGCG	-0.208
ACGAACCA	-0.038
AGTTATCC	0.106
AACTTTCA	-0.106

Sequence	PBM E-score
GGATTTAC	0.415
ATCGTCCC	0.0149
TAGGCTAA	-0.138
AACGGAAT	0.306
AGTATGCC	0.0174
CGCCTACC	-0.0452
CAGTGTGC	-0.139
AGCGGACG	0.297
CCGACCGA	0.422
CCGCCGTC	0.151
CGCTTTGA	0.0268
ATATCGGA	0.439
TCGAAAAA	0.0162
AAAGTAAG	-0.163
ATCTGGCG	0.0049
CAAGTCCA	-0.222
GGGACGGA	0.227
GTAACGCA	0.0607
CAACAGCG	-0.0733
AATTTCCG	0.437
TCCCGGCA	0.277
ACTCCCGA	0.2
GGCCGTAA	0.377
CCCAATTC	-0.135
CAGTGCCC	0.00772

Sequence	PBM E-score
CCCCCAAG	-0.195
CTATTTTC	0.0335
ACCTTACT	0.105
TCGGCCAA	0.256
GAGCGTTA	-0.121
CGGGCCTC	0.192
GGATATCC	0.236
ATGTGCCA	-0.302
GCGGCTCA	0.073
GCCAGTTA	-0.14
GAACCCGA	0.23
CTACTACC	0.068
CCACTGAG	-0.235
AGGATTTA	0.227
ACAGCGCT	-0.0282
GAATCGGA	0.366
ATCCGCCG	0.375
ACGTTATC	0.17
TAACCGGA	0.417
CCGCCGCC	0.193
GCATCGGC	0.225
TAGGACCA	-0.0211
AAAGCCCC	0.106
AGACCGGA	0.334
AGGTTCGA	-0.0833

Sequence	PBM E-score
AAGTCCCT	-0.278
AGTTACCG	0.266
GACCGGAA	0.361
GCTCTGTA	-0.234
ACATTTAA	-0.0555
CATCCGCC	0.244
ACGGGGAT	0.383
GGGTTACA	0.0182
TATCGGCA	0.425
GACCCAAA	-0.00261
CGAATTAA	0.0158
CGGATCCC	0.28
GGCCGGAA	0.363
AACGGGCG	0.246
AGGCCGGA	0.336
ATGAAACG	-0.0187
TAGCCGGA	0.407
CCCGGAAC	0.31
AGGCAATG	-0.17
ATCTCCAG	0.0473
CCGGAGAA	0.428
AAATTCCC	0.145
ACTAGTCA	-0.241
CGGATGGA	0.238
ATTATCCG	0.391

Sequence	PBM E-score
CCGGATAG	0.316
ACTAAGCC	0.094
CGGACGTC	0.258
TCGGACAA	0.394
AATGGGGC	-0.188
CCTGAGAA	-0.253
AAAGTCCA	-0.0824
CCGTCTGA	-0.0177
AGATCCCG	0.283
CGGACCAA	0.383
CACCGGGA	0.261
ACGTCTAC	-0.179
AGTCCCGG	0.322
ACGCCGTA	0.0761
GCATCGGA	0.383
AGTACCCG	0.1
CGACCACG	0.0929
AAACCCCC	0.0478
TACTTAGA	-0.362
